# Screening data deposited in PubChem by National Center for Advancing Translational Sciences (NCATS).
# TDP1 cell noCPT – qHTS for Inhibitors of human tyrosyl-DNA phosphodiesterase 1 (TDP1): qHTS in cells in absence of CPT; DT40 Tdp1-/- hTDP1 cells, no CPT, ATP luminescence, 48 h; 15% of 420,000 active; AID 686978, 2013; Potency, µM (top dose mostly 46.2 µM), most hits filed as inhibitors; note: nearly all actives have a fitted effect of over 55% in size
#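 Compound effects on proliferation are scored in DT40 Tdp1-/-;hTDP1 cells in the absence of CPT. ATP levels (CellTiter-Glo luminescence) are recorded after a ≥48 hr, 37 °C incubation.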
# TDP1 block – TDP1 (human) enzyme inhibition | Q9NUW8 | 0.28% of 350,000 active | recombinant TDP1, AlphaScreen DNA substrate cleavage | Potency, µM (doses to about 130 µM), usual class: inhibitors; note: nearly all actives have a fitted effect of over 40% in size
# Target sequence (Q9NUW8 whole entry, looked up): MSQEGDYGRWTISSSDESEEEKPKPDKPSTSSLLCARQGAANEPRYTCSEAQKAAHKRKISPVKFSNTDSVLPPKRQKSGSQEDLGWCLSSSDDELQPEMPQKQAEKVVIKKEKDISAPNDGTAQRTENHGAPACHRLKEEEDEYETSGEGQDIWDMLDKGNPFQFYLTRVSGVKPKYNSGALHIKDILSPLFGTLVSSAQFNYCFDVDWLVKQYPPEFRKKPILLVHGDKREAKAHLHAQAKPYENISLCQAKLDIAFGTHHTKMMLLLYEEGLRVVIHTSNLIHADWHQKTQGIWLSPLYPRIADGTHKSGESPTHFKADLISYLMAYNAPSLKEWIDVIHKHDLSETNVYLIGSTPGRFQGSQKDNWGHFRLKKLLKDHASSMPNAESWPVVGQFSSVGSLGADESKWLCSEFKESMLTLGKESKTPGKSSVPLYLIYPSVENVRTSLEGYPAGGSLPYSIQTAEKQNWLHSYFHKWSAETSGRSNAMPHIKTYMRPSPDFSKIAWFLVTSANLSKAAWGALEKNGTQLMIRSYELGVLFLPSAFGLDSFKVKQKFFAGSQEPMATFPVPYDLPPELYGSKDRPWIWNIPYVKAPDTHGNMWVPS
#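 AlphaScreen read-out: signal falls as enzyme removes the 3' tyrosine-FITC from a 5'-biotinylated DNA oligo (15 nM, 5 min, RT). Enzyme was E. coli-made recombinant Tdp1 at 1 nM, exposed to compound for 15 min beforehand; beads 10 ug/ml, 10 min.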
# ClpP mod – qHTS Assay for Activators of ClpP; ATP-dependent Clp protease proteolytic subunit (Bacillus subtilis (strain 168)), P80244; purified B. subtilis ClpP, FRET peptide cleavage, 20 min; Potency, µM (series often up to 57.5 µM); 1.9% of 340,000 active; AID 651965, 2013; active = well fitted falling curve with a large enough effect; inconclusive = small, poorly fitted or top-dose-only effect; inactive = no such curve, though single readings can be large or run the other way; note: the source files actives as falling curves though it sought activators and does not explain the sign; nearly all actives have a fitted effect of over 65% in size
#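 ClpP 10 microg/mL final, pH 8 Tris/KCl buffer with BSA, glycerol, Tween-20; compound pinned in; FRET-FV substrate; RT 20 min; Ex320/Em430; ΔFRET vs ADEP 5.8 microM, DMSO, no enzyme.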
# DT40 TDP1 CPT – DT40-hTDP1 cell growth loss with CPT | chicken DT40 Tdp1-/-;hTDP1 cells + 20 nM CPT, ATP luminescence, 48 h | Potency, µM (highest dose often 46.2 µM), hits mostly inhibitors | 12% of 420,000 active; note: nearly all actives have a fitted effect of over 55% in size
#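 Chicken DT40 Tdp1-/- cells complemented with human TDP1, 400 cells/well, exposed to compounds plus 20 nM camptothecin for at least 48 h at 37 C; viability read as ATP content by CellTiter-Glo luminescence.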
# A number is an active result; n = inactive; u = inconclusive; x = no result shown; [ ] = remark or other dose. Hits are enriched below; roughly 17% of the tested compounds scored in any of these assays. Unless noted, calls come from the whole dose curve; as a rule, active = well fitted curve in the direction sought with a large enough effect; inconclusive = small, poorly fitted or top-dose-only effect, or another doubt; inactive = no such curve, though single readings can be large; an effect the other way counts as inactive or inconclusive.
SMILES,TDP1 cell noCPT,TDP1 block,ClpP mod,DT40 TDP1 CPT
O=C(CN1C(=O)NC2(CCCC2)C1=O)NC(c1ccccc1)c1ccccc1,16µM,n,x,u
CCCN(Cc1cccs1)C(=O)Nc1cc(Cl)ccc1C,23µM,n,n,u
O=C(c1cc2ccccc2oc1=O)N(Cc1ccco1)Cc1cccs1,u,n,n,21µM
Cc1c(Cl)cccc1NC(=O)c1cc(-c2cccs2)on1,n,n,n,u
C[C@@H]1CN([C@H](C)CO)C(=O)c2c(c3ccccc3n2C)-c2ccccc2CO[C@H]1CN(C)C(=O)NC1CCCCC1,25.9µM,x,n,18.4µM
COc1cc2c(cc1OC)C(c1c(-c3c(Cl)cccc3Cl)noc1C)=NCC2,10µM,x,n,23µM
CCOc1ccc(NCc2cccn2-c2nnc(N3CCC(C(=O)NCCOC)CC3)s2)cc1,u,n,n,u
COC(=O)N1CCC2(CC1)CN(c1cccc(-c3ccccc3)c1)C2,18µM,x,x,n
Cc1cccc(Oc2ccc(NC(=O)C3CC=CCC3C(=O)O)cc2)c1 (stereo not drawn),2.06µM,x,x,n
Cc1ccc(C2N=C(Nc3nc4ccccc4o3)NC3=C2C(=O)CC(C)(C)C3)cc1 (stereo not drawn),4.47µM,n,n,7.08µM
Cc1nc2ccccc2c2oc(C(=O)N3CCN(C(=O)c4ccco4)CC3)cc12,u,n,n,u
CCOc1ccc(N(CC)S(=O)(=O)N2CCCC(C(=O)NCCc3ccccc3OC)C2)cc1 (stereo not drawn),u,n,n,20.6µM
Cc1c(C(=O)OC2CCC(C)CC2)[nH]c2c1C(=O)CC(c1ccc(F)cc1)C2 (stereo not drawn),18µM,n[12.3 µM],n,u
COc1ccc(-c2noc(-c3ccccc3C(=O)NCc3ccco3)n2)cc1OC,15µM,n,n,u
CC(=O)Nc1ccc(C(=O)N2CCCC(c3cc(C(=O)NCc4ccc(F)cc4)no3)C2)cc1 (stereo not drawn),u,x,n,u
Cc1c(C(=O)NCc2ccc(C(C)C)cc2)sc(=O)n1Cc1ccc(S(=O)(=O)N(C)C)cc1,9.2µM,x,n,13µM
Cn1c(=O)c2c(nc(NCc3ccc4c(c3)OCO4)n2Cc2ccccc2)n(C)c1=O,u,n,n,u
Cc1ccccc1C(=O)Nc1ccc(NC(=O)c2cccs2)cc1,n,n[12.3 µM],n,n
Cc1cc2c3c(cccc3n1)C(=O)c1ccccc1-2,u,n,x,u
Cc1ccc(NC(=O)CN2C(=O)NC3(CCCCCCC3)C2=O)cc1C,u,n,n,9.2µM
COCCn1c(C)cc(C(=O)CSc2ncn[nH]2)c1C,n,n,n,n
COc1cc(C(=O)NCC(=O)NNC(=O)CN(C)S(=O)(=O)c2ccc(Cl)cc2)cc(OC)c1OC,n,n,x,n
CCOc1ccccc1NC(=O)CCn1c(-c2ccc(OC)cc2)cc(C(C)=O)c1C,u,n,n,u
CCc1ccc(NC(=O)C(=O)NCC(c2ccc3c(c2)OCO3)N2CCOCC2)cc1 (stereo not drawn),n,n,n,n
CC(C)C[C@@H](CN1CCC[C@@H]1CN1C(=S)NC[C@@H]1Cc1ccc(O)cc1)N1C[C@H](Cc2ccc(O)cc2)N(CC2CCCCC2)C1=S,16µM,x,n,18µM
SMILES,TDP1 cell noCPT,TDP1 block,ClpP mod,DT40 TDP1 CPT
CCOc1ccc(CNC(=O)c2ccc(Sc3ccc(C)cc3)c(N)c2)cc1OC,u,n,n,u
CNC(=O)C[C@@H]1C(=O)N(c2ccc(Br)cc2)CC1(C)C,n,x,n,n
CCOc1ccc(N(C(=O)c2ccc(OC)cc2)S(=O)(=O)c2ccc3c(c2)n(C)c(=O)n3C)cc1,u,n,n,u
CCOc1cc(CNCCc2ccccc2)ccc1OCC(=O)NC(C)(C)C,21µM,n,n,18µM
CC1(C)Cc2c(c(N3CCOCC3)nc3sc4c(NCCN)ncnc4c23)CO1,u,x,n,u
O=C(CCN1CCN(c2ccccc2)CC1)c1ccc(Cl)cc1,6.5µM,x,n,5.2µM
COc1ccc(CN2CCN(C(=O)c3ccc(CNS(=O)(=O)c4ccc(C)cc4)cc3)CC2)c(OC)c1OC,13µM,n,n,13µM
O=C1NN(C(=O)Nc2ccc(Br)cc2)C(c2ccccc2)C1c1ccccc1 (stereo not drawn),x,n,x,x
O=C[C@H](O)[C@@H](O)[C@H](O[C@H]1O[C@H](CO)[C@@H](O[C@H]2O[C@H](CO)[C@@H](O)[C@H](O)[C@H]2O)[C@H](O)[C@H]1O)[C@H](O)CO,n,x,x,n
C=CC[C@@H](Cc1ccc(F)cc1)C(=O)OC[C@@H]1CCCN1C(=O)[C@H](CC=C)CC(=O)N[C@H](CO)Cc1ccccc1,18µM,n,n,u
CCN(CC)c1ccc(NC(=O)Cn2ncc3c(C)n(Cc4ccccc4F)c(C)c3c2=O)c(C)c1,21µM,n,n,u
CCNC(=O)C1(C)CCCN(C(=O)c2ccccc2Br)C1 (stereo not drawn),n,x,n,n
CCOc1c(Br)cc(CNC2CCCCCCC2)cc1OC,14.6µM,n,n,20.6µM
Cc1ccc([C@H]2N[C@]3(CCCN(Cc4ccc(Br)cc4)C3=O)[C@H]3C(=O)N(Cc4ccccc4)C(=O)[C@@H]23)cc1,29µM,x,n,21µM
Cc1noc(C)c1C(=O)N(C)C[C@@H]1OCc2ccccc2-c2c(n(C)c3ccccc23)C(=O)N([C@H](C)CO)C[C@H]1C,18.4µM,x,n,u
CCn1ccc(C(=O)Nc2c(C)nn(Cc3c(F)c(F)c(F)c(F)c3F)c2C)n1,16µM,n,n,u
Cc1c(C(=O)OC(C)C)sc2nc[nH]c(=O)c12,n,n,u,u
O=C(Cc1ccc([N+](=O)[O-])cc1)N1CCCCCC1,u,n,x,n
COc1ccc(Cn2c(SCC(=O)NCc3ccccc3)nc3ccccc32)cc1,u,n,n,u
O=C(COC(=O)COc1cccc(C(F)(F)F)c1)NC1CCS(=O)(=O)C1 (stereo not drawn),n,x,n,n
CCOC(=O)c1cnn(-c2ccc(C(=O)Nc3cccc(C(C)=O)c3)cc2)c1N,u,n,n,2.06µM
O=C(NCc1ccccc1)c1ccc(C(=O)N(C2CCCCC2)C2CCCCC2)cc1,u,n,n,23.1µM
CCOc1ccc(-c2nonc2NC(=O)c2oc3cc(C)ccc3c2C)cc1,u,n,u,23µM
Cc1ccc(O)c(NC(=O)CCSc2nc(-c3ccco3)cc(C(F)(F)F)n2)c1,18.4µM,n,n,u
Cc1cc(NC(=O)CC(C)(C)C)nc2c1c(=O)oc1ccccc12,n,n,n,n
COc1cc(CNCc2cccs2)ccc1OCc1ccccc1,n,n,u,n
O=C(CN1C(=O)NC2(CCCCC2)C1=O)Nc1ccccc1N1CCCCC1,u,n,n,u
CCc1ccc(CNC(=O)Cn2nc(C)c3nn(-c4ccc(Cl)cc4)c(C)c3c2=O)cc1,u,n,n,u
CCCCN(CCCC)c1cc(C)nc(-c2ccccc2O)n1,u,n,31.6µM,n
